# ± gives the standard deviation of the averaged measurements.
# Test system: mESC LDLR-Dup GFP reporter (SpCas9 MH-deletion repair)
# Experiment: fraction of GFP+ cells relative to DMSO control (fold change); higher = more MH-deletion repair to in-frame LDLR (or more editing)
# Conditions: 2 µM; 7 days post-transfection
row,Compound,fraction of GFP+ cells
1,Nc1ncn([C@@H]2O[C@H](CO)[C@@H](O)[C@H]2O)c(=O)n1 [Azacitidine],1.1 ± 0.089
2,CCn1cc(-c2ccnc3[nH]c(-c4cccc(CN(C)C)c4)cc23)c(-c2ccc(NC(=O)N(C)C)cc2)n1,0.251 ± 0.13
3,O=C(NC(NC(=S)Nc1ccc(F)c([N+](=O)[O-])c1)C(Cl)(Cl)Cl)C(c1ccccc1)c1ccccc1 (stereo not drawn),0.561 ± 0.13
4,Nc1cc(F)ccc1NC(=O)/C=C/c1cnn(C/C=C/c2ccccc2)c1,0.555 ± 0.17
5,COc1c(O)cc(O)c2c(=O)cc(-c3ccccc3)oc12 [Wogonin],0.728 ± 0.15
6,COc1nc(N)nc2c1ncn2[C@@H]1O[C@H](CO)[C@@H](O)[C@@H]1O [Nelarabine],1.12 ± 0.14
7,COc1ccc(-c2oc3c(CC=C(C)C)c(O[C@@H]4O[C@H](CO)[C@@H](O)[C@H](O)[C@H]4O)cc(O)c3c(=O)c2O[C@@H]2O[C@@H](C)[C@H](O)[C@@H](O)[C@H]2O)cc1 [Icariin],1.26 ± 0.2
8,Nc1nc(=O)c2nc(CNc3ccc(C(=O)N[C@@H](CCC(=O)O)C(=O)O)cc3)cnc2[nH]1 [Folic acid],1.24 ± 0.46
9,O=S(=O)(N=Cc1c(O)ccc2ccccc12)c1cccs1,1.15 ± 0.65
10,Cn1cc(-c2cnn3c(N)c(Br)c([C@@H]4CCCNC4)nc23)cn1,0.689 ± 0.069
11,CC(C)(Oc1ccc(CCNC(=O)c2ccc(Cl)cc2)cc1)C(=O)O [Bezafibrate],1.52 ± 0.58
12,Cc1ccc(C(=O)OCc2ccc([C@@H](CN)C(=O)Nc3ccc4cnccc4c3)cc2)c(C)c1,1.71 ± 0.5
13,O=C(COc1cccc2c(=O)[nH]ccc12)c1ccccc1,0.936 ± 0.095
